We go through six compounds from PubChem BioAssay (NCATS).

Test [1] can be described thus: qHTS assay for small molecule antagonists of peroxisome proliferator-activated receptor delta signaling (AID 588535).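 Further: cells co-treated with a PPAR-delta agonist as stimulator during compound exposure.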 As to conditions: HEK293T PPARd-UAS-bla, beta-lactamase FRET ratio, 18 h; 460 nm channel. The gist of the method:
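Antagonist-mode beta-lactamase reporter (GeneBLAzer PPAR-delta-UAS-bla) in HEK293T cells, 2% charcoal/dextran FBS, 4000 cells/well. Compound titrations, 18 h at 37 C; CCF4 ratio read, IC50 and efficacy from Hill fits.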

Test [2] has as its target Peroxisome proliferator-activated receptor gamma (Homo sapiens) (UniProt P37231). Briefly: qHTS assay for small molecule agonists of peroxisome proliferator-activated receptor gamma signaling (AID 588536; active means well fitted curve in the direction sought with a large enough effect in the signal ratio, with a control signal flat, not every such curve was filed as active; the % refers to the signal ratio;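 further: 0% = DMSO basal wells and 100% = rosiglitazone at 2 µM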). As to conditions: HEK293 PPARg-UAS-bla, beta-lactamase ratio, 16 h, percent of rosiglitazone response, DMSO as zero; series mostly up to 76.7 µM. The gist of the method: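 GeneBLAzer PPAR-gamma-UAS-bla HEK293 cells in 1% charcoal/dextran-treated FBS medium were treated 16 h at 37 C with compounds. Beta-lactamase activity was read by CCF4 ratio (460/530 nm). Response was normalized to 2 uM rosiglitazone (100%) and DMSO, then Hill-fitted for EC50 and efficacy.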
On the technique in general: qHTS replaces the single test concentration by a dilution series.

Test [3] deals with Vitamin D3 receptor (Homo sapiens) (UniProt P11473). The test is described as follows: qHTS assay for small molecule agonists of vitamin D receptor signaling (AID 588543; calls by dose curve;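 further: 0% = DMSO basal and 100% = reference agonist control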). As to conditions: HEK293T VDR-UAS-bla, beta-lactamase ratio, 16 h; series mostly up to 76.8 µM. The gist of the method: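 Reporter cells (HEK293T, VDR-UAS-bla) were seeded in medium with 2% charcoal-stripped serum and incubated 5 h, then compounds in concentration series were added for 16 h at 37 °C. Stimulation was scaled between DMSO basal and 50 nM 1α,25-dihydroxyvitamin D3.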
Chain of Vitamin D3 receptor (Homo sapiens) (P11473 whole entry, looked up): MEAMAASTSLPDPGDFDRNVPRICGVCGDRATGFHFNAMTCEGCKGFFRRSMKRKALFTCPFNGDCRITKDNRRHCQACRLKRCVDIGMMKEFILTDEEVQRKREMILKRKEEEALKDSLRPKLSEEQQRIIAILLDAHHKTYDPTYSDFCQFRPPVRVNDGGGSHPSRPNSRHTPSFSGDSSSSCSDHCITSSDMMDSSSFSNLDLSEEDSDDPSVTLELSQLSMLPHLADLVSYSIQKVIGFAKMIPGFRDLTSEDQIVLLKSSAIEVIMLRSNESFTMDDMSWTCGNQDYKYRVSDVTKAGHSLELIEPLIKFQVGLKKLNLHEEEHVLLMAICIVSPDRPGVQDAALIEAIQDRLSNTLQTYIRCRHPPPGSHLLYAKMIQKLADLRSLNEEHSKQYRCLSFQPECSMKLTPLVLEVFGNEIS

Test [4] can be described thus: qHTS assay for small molecule agonists of retinoid X receptor alpha signaling (AID 588544). Particulars: HEK293T RXRa-UAS-bla, beta-lactamase reporter, 18 h; 530 nm emission.
The nature of test [5]: qHTS assay for small molecule antagonists of retinoid X receptor alpha signaling (AID 588546; active means well fitted inhibition curve with a large enough effect in the signal ratio, with a control signal flat, not every such curve was filed as active; the % refers to the signal ratio;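 further: cells stimulated with 9-cis-retinoic acid as agonist; on the % scale 0 is the no-effect control and ±100 the full control effect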). As to conditions: HEK293T RXRa-UAS-bla, beta-lactamase ratio, antagonist mode; measured here: W530 green channel, cytotoxicity proxy. The gist of the method:
(§1)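 Beta-lactamase reporter inhibition, read as CCF4 fluorescence ratio (ex 405, em 460/530 nm) after 2 h at RT. HEK293T UAS-bla cells, 2500/well, were stimulated with 9-cis-RA at 500 or 100 nM final alongside test compound for 18 h at 37 C.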

Test [6] addresses Retinoic acid receptor RXR-alpha (Homo sapiens) (UniProt P19793). The description is as above. As to conditions: HEK293T RXRa-UAS-bla, beta-lactamase ratio, antagonist mode. An outline of the steps: as §1
The nature of test [7]: qHTS assay for small molecule activators of the p53 signaling pathway (AID 651743; active means well fitted activation curve with a large enough effect in the signal ratio, not every such curve was filed as active; the % refers to the signal ratio; further: % of control where 0% means no effect). Particulars: HCT-116 p53RE-bla, beta-lactamase FRET ratio, 16 h; activation: stronger effect = higher value. An outline of the steps: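 p53RE-bla HCT-116 cells carrying a beta-lactamase reporter under p53 response elements were exposed to compounds for 16 hours at 37 C. Reporter activity read as fluorescence after 2 hours at room temperature with LiveBLAzer B/G FRET substrate.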

Test [8] can be described thus: qHTS assay for small molecule activators of the nuclear factor-kappa B (NF-kB) signaling pathway (AID 651749; active means well fitted activation curve with a large enough effect in the signal ratio; the % refers to the signal ratio; further: % of control where 0% means no effect). As to conditions: NF-kB-bla ME-180 cells, beta-lactamase FRET ratio, 16 h; activation: stronger effect = higher value. The gist of the method:
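NF-kB-bla ME-180 cells carrying a beta-lactamase reporter under an NF-kB response element, 2,000 cells/well, exposed to compound for 16 hr at 37C; FRET-based beta-lactamase fluorescence read-out of pathway activation.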

Test [9] is described as follows: qHTS assay for environmental chemicals that activate the Aryl hydrocarbon Receptor (AhR) signaling pathway (AID 651777). Further: % of control where 0% means no effect; nearly all actives have a fitted effect of over 15% in size. Particulars: 1A2-DRE human hepatoma cells, luciferase, 24 h; activation: stronger effect = higher value. An outline of the steps:
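Reporter gene assay: hepatoma cells with DRE/CYP1A2-luciferase, 24 hr compound incubation at 37 C, 5% CO2, luminescence after One-Glo (30 min, RT).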

The target of test [10] is Peroxisome proliferator-activated receptor alpha (Homo sapiens) (UniProt Q07869). The test is described as follows: qHTS assay for small molecule agonists of the peroxisome proliferator-activated receptor alpha (PPARalpha) signaling pathway (AID 651778). Further: % of control where 0% means no effect. As to conditions: PathHunter PPARalpha complementation, chemiluminescence, 6 h; max response: stronger effect = higher value. The gist of the method: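 Enzyme-fragment complementation assay in which ligand-bound PPARalpha translocates and forms an active enzyme that generates chemiluminescence. Cells were plated overnight, exposed to compound for 6 hr at 37 C, and then given detection reagent for 60 min at room temperature.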
Chain of Peroxisome proliferator-activated receptor alpha (Homo sapiens) (Q07869 whole entry, looked up, the tested form may be a part): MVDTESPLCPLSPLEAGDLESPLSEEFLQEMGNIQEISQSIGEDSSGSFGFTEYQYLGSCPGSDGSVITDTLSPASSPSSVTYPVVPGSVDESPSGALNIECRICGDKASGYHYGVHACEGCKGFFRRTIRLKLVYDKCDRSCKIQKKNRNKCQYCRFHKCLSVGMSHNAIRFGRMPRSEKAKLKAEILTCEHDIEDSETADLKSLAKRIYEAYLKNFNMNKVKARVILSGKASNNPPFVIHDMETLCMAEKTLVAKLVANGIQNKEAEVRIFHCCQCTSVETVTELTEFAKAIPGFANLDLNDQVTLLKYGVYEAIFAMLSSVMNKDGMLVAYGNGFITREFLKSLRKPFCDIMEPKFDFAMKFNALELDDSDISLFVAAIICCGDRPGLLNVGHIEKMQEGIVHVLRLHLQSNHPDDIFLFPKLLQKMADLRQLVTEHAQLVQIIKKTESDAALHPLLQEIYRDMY

The nature of test [11]: qHTS assay for small molecule agonists of the antioxidant response element (ARE) signaling pathway measured by Nrf2-dependant transcriptional activity (AID 720636; active means well fitted curve in the direction sought with a large enough effect in the repeat runs; an effect the other way counts as inactive or inconclusive; further: % of control where 0% means no effect). As to conditions: ARE-luc HepG2, Nrf2 luciferase reporter, 16 h; series mostly up to 92.4 µM. The gist of the method: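 Nrf2-dependent transcription is measured in ARE-luc HepG2 cells: compound is applied for 16 hr at 37 C after a 6 hr attachment period, and luciferase activity is quantified by luminescence using ONE-Glo.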

The nature of test [12]: qHTS assay for small molecule agonists of the antioxidant response element (ARE) signaling pathway measured by Nrf2-dependant transcriptional activity - cell viability counter screen (AID 720653; active means well fitted curve in the direction sought with a large enough effect in the repeat runs; an effect the other way counts as inactive or inconclusive; further: on the % scale 0 is the no-effect control and ±100 the full control effect). As to conditions: ARE-bla HepG2 viability, CellTiter-Glo ATP luminescence, 16 h; max response: stronger effect = lower value. The gist of the method:
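ARE-bla HepG2 cells treated with compounds for 16 h at 37C; this counter screen measures viability as intracellular ATP by CellTiter-Glo luminescence after 30 min at room temperature.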

The nature of test [13]: qHTS assay for cell viability of HEK293 cells (AID 743288). Further: on the % scale 0 is the no-effect control and ±100 the full control effect; nearly all actives have a fitted effect of over 50% in size. As to conditions: ATP luminescence (CellTiter-Glo), 18 h; max response: stronger effect = lower value. An outline of the steps: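 HEK293 parental, 2,000 cells/well; ≥5 h pre-incubation 37 C; pintool compound addition; 18 h, 37 C; CellTiter-Glo 30 min RT; luminescence read.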
A short description of test [14]: qHTS assay for cell viability of the p53RE-bla HCT-116 cell line (AID 743292). Further: nearly all actives have a fitted effect of over 55% in size. Further: potency means the concentration at half of the fitted maximal effect. As to conditions: p53RE-bla HCT-116 viability, ATP luminescence, 16 h; series mostly up to 95 µM. The gist of the method: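 ATP-based luminescence, 16 h compound exposure at 37 C, p53RE-bla HCT-116 cells at 4,000/well.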
Test [15] addresses Nuclear receptor subfamily 1 group I member 2 (Rattus norvegicus) (UniProt Q9R1A7). The test is described as follows: qHTS assay for small molecule activators of the rat pregnane X receptor (rPXR) signaling pathway (AID 651751; call rule not given here; further: 0% is about no effect). Particulars: rPXR reporter cells, luciferase (One-Glo), 24 h.
Test [16] can be described thus: qHTS assay for small molecule activators of the human pregnane X receptor (PXR) signaling pathway (AID 720659; call rule not given here; further: 0% is about no effect). As to conditions: DPX-2 HepG2 CYP3A4-luciferase, 24 h; series mostly up to 92.3 µM.
In test [17] the target is Peroxisome proliferator-activated receptor gamma (Homo sapiens) (UniProt P37231). Briefly: qHTS assay for small molecule antagonists of peroxisome proliferator-activated receptor gamma signaling (AID 588537; active means well fitted inhibition curve with a large enough effect in the signal ratio, with a control signal flat, not every such curve was filed as active; the % refers to the signal ratio;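 further: reporter cells co-stimulated with 50 nM rosiglitazone agonist during compound treatment; % of control where 0% means no effect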). Particulars: HEK293 PPARg-UAS-bla, beta-lactamase ratio, antagonist mode; series mostly up to 76.8 µM. An outline of the steps:
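PPARγ-UAS-bla HEK293 cells (3000/well) in 1% charcoal/dextran-stripped FBS are treated with compound, then stimulated with 50 nM rosiglitazone for 16 h at 37 °C. Read-out is CCF4 β-lactamase fluorescence after 2 h at RT. IC50 comes from Hill fits normalised to rosiglitazone and DMSO.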

The target of test [18] is Thyroid hormone receptor beta (Homo sapiens) (UniProt P10828). The test is described as follows: qHTS assay for small molecule agonists of thyroid hormone receptor beta signaling (AID 588545; calls by dose curve;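 further: 0% = DMSO only and 100% = 10 nM T3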). Particulars: TR-UAS-bla GripTite HEK 293, beta-lactamase ratio, agonist mode, 18 h; series mostly up to 76.7 µM. An outline of the steps:
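Efficacy and EC50 values derive from Hill fits of qHTS titration data, normalized to 10 nM T3 and DMSO-only wells. HEK 293 reporter cells were stimulated for 18 hrs at 37 C, with beta-lactamase activity measured by CCF4 fluorescence.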

In test [19] the target is Glucocorticoid receptor (Homo sapiens) (UniProt P04150). The test is described as follows: qHTS assay for small molecule agonists of glucocorticoid receptor signaling (AID 588532; active means well fitted curve in the direction sought with a large enough effect in the signal ratio, with a control signal flat; the % refers to the signal ratio;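 further: 100% = dexamethasone at 0.1 µM and 0% = DMSO only wells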). As to conditions: HeLa MMTV-bla, beta-lactamase ratio, agonist, 18 h; stronger effect = higher value; percent of dexamethasone control, DMSO zero. An outline of the steps: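 HeLa GRE-bla reporter cells; 18 h compound exposure at 37 C; 2 h CCF4 loading at room temperature; fluorescence at 460 and 530 nm; EC50 by Hill equation.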
Chain of Glucocorticoid receptor (Homo sapiens) (P04150 whole entry, looked up): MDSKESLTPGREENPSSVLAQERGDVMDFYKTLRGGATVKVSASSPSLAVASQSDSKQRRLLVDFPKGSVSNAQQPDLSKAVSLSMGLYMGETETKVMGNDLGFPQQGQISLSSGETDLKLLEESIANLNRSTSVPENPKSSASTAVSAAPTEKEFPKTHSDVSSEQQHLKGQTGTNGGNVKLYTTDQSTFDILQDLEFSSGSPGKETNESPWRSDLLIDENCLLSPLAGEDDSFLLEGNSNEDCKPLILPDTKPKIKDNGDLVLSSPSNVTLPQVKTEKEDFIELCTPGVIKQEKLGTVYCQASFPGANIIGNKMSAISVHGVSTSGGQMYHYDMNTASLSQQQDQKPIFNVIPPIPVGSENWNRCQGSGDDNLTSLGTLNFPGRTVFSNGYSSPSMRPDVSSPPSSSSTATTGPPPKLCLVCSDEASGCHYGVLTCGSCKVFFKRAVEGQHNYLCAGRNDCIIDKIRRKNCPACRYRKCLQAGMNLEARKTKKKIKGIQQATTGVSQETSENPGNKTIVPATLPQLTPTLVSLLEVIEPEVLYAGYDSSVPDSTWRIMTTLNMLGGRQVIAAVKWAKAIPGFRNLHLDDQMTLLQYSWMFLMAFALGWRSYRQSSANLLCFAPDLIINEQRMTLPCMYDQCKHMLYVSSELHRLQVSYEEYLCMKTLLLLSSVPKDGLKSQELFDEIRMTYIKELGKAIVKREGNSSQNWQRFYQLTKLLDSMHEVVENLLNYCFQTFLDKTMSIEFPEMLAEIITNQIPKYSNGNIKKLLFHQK

For test [20] the target is unchanged. The test is described as follows: qHTS assay for small molecule antagonists of glucocorticoid receptor signaling (AID 588533; active means well fitted inhibition curve with a large enough effect in the signal ratio, with a control signal flat, not every such curve was filed as active; the % refers to the signal ratio; further: on the % scale 0 is the no-effect control and ±100 the full control effect). Particulars: HeLa MMTV-bla, GRE beta-lactamase ratio, antagonist mode, 18 h; series mostly up to 76.8 µM. An outline of the steps:
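Antagonist-mode qHTS: compound titrations added to GRE-bla HeLa cells, then dexamethasone 2 nM final; 18 h, 37 C. CCF4 FRET fluorescence normalized to dexamethasone and DMSO; IC50 from Hill fit.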

Structures are written as SMILES. Inconclusive results are not listed. Calls of active or inactive are those of the source. Unless noted, the call rests on the fitted dose curve; in most records, active means well fitted curve in the direction sought with a large enough effect; inconclusive means small, poorly fitted or top-dose-only effect, or another doubt; inactive means no such curve, though single readings can be large; an effect the other way counts as inactive or inconclusive.

Chain of Peroxisome proliferator-activated receptor gamma (Homo sapiens) (P37231 whole entry, looked up): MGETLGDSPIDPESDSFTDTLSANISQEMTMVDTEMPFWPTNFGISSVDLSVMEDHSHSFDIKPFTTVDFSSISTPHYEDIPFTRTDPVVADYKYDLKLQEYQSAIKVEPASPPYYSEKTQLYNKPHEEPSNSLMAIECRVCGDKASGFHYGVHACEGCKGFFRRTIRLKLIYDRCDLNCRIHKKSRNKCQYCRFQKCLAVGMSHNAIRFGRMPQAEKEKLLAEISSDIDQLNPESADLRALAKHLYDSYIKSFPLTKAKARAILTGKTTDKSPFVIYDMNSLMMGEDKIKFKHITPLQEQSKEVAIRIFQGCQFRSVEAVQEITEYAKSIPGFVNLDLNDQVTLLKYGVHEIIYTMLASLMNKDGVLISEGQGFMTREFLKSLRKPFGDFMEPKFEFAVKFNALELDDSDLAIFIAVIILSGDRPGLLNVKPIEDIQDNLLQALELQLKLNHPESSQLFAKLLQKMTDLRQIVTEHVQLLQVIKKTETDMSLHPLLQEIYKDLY
Chain of Retinoic acid receptor RXR-alpha (Homo sapiens) (P19793 whole entry, looked up): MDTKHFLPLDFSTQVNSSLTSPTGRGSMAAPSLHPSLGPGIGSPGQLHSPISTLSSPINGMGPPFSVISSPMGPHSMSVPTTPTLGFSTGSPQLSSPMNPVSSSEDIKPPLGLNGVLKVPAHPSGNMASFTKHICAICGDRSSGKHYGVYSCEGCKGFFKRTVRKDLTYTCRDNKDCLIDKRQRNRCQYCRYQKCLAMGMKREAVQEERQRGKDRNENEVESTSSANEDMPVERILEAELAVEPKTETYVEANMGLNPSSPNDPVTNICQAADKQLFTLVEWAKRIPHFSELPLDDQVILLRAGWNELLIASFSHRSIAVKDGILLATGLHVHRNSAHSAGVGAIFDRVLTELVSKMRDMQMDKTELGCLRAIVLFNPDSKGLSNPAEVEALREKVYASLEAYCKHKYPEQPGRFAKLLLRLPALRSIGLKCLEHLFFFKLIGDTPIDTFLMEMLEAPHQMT
Chain of Thyroid hormone receptor beta (Homo sapiens) (P10828 whole entry, looked up): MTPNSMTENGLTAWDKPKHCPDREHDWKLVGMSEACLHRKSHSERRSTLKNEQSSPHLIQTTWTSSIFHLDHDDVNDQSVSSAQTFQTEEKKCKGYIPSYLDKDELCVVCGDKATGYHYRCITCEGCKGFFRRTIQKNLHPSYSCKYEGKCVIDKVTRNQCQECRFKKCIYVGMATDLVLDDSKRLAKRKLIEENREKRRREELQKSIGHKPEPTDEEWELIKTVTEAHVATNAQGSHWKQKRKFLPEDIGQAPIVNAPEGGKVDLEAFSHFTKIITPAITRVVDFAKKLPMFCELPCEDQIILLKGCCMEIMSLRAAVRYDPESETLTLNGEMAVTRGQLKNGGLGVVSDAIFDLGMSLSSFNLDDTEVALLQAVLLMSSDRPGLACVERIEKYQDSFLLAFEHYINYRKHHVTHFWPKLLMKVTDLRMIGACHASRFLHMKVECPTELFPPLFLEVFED
Chain of Nuclear receptor subfamily 1 group I member 2 (Rattus norvegicus) (Q9R1A7 whole entry, looked up): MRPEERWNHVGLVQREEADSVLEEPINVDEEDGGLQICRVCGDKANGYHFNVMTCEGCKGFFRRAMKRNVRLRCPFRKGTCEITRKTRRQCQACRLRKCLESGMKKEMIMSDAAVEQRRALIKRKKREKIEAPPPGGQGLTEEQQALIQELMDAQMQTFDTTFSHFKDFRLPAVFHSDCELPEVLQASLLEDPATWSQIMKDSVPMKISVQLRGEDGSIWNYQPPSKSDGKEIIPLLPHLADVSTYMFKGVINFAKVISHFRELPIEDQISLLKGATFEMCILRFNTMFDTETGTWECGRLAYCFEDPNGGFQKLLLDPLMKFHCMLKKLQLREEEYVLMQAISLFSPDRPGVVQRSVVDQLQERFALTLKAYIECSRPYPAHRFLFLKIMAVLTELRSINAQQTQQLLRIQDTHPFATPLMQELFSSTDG

Consider `CCCCCCCCCCCCc1ccccc1`, for which the max response is -16.9% in test [1]; -7.45% in test [4]; -16.5% in test [5]; 3.12% (inactive) in test [6]; -0.756% (inactive) in [10]; -12.7% (inactive) in test [12]. The max response in test [13] was 2.81% (inactive); in test [15], 0.082% (inactive). Besides, the outcome in test [2], in test [3] and in [16] was inactive. Further, the activation in test [7] is -0.535% (inactive); in test [8], 1.6% (inactive); in test [9] it was 0.463% (inactive). The Potency result in test [11] and in [14] was “inactive” each time.
As to `CCCCCCCCCC(=O)OC`, the max response in test [1] was -5.35%; in [4] it was -16.2%; in [5], -11.2%; in [10], 1.96% (inactive); in [12], -16.8% (inactive); in [13] it was -11.5% (inactive). The max response in [15] was -1.31% (inactive). The result in test [2] and in test [16] was inactive. In addition, the Potency entry in test [17], in test [18], in test [11] and in test [14] was “inactive” each time. Further, the activation in test [8] is 0.17% (inactive); in test [9] it was 0.259% (inactive).
`CCCCCCCC[Si](OCC)(OCC)OCC`: the activation in test [19] was -8.51% (inactive); in [7], 1.43% (inactive); in test [8], 1.32% (inactive); in [9], 0.203% (inactive). Further, the Potency entry in test [20], in test [17], in [18], in test [11] and in [14] was “inactive” in each case. Further, the max response in test [1] was 2.69%; in test [5], -6.97%; in test [6] it was -6.63% (inactive); in [10], 0.0712% (inactive); in [12] it was 5.53% (inactive); in test [13] it was 0.144% (inactive). Further, the max response in [15] is 6.41% (inactive). The outcome in test [2], in test [3] and in test [16] was inactive.
Regarding `O=C(Cl)c1cccc(C(=O)Cl)c1`, the Potency result in [20], in test [17] and in [14] was “inactive” in each case. The max response was -11.7% in test [1]; -7.46% in test [4]; -3.89% in test [5]; -13.1% (inactive) in [6]; -0.213% (inactive) in [10]; 5.28% (inactive) in test [12]. In addition, the max response is -6.55% (inactive) in test [13] and -0.886% (inactive) in test [15]. In addition, the outcome in test [2], in test [3] and in test [16] was inactive. Moreover, the figures for the activation in [7] and in [9] were -3.51% (inactive) and -0.235% (inactive), respectively.
As for `CC/C(=C(\c1ccc(O)cc1)c1ccc(OCCN(C)C)cc1)c1ccccc1`, the results for the activation in test [19] and in [9] were -2.75% (inactive) and -12.4% (inactive), respectively. Moreover, the max response in test [10] is -2.87% (inactive). Also, the Potency in [14] was 39.8 µM (active).
In the case of `CC(C)CC(C)(O)C#CC(C)(O)CC(C)C` (stereo unspecified), the activation in test [19] was 4.46% (inactive); in test [7] it was 1.9% (inactive); in test [8], -0.882% (inactive); in [9], 0.133% (inactive). For the same compound, the Potency entry in [20], in [17], in [18], in test [11] and in test [14] was “inactive” throughout. Also, the result in test [2] and in test [3] was inactive. The max response in test [4] was 10.7%; in test [5], -0.0198%; in test [10], -1.54% (inactive); in test [12] it was -3.69% (inactive); in [13], -6.63% (inactive).
